Assay results as given in PubChem BioAssay.
Measured potencies and affinities stand elsewhere. Records with an inconclusive call do not appear. Activity calls are given as the source filed them.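 How the source made its calls, unless noted: active means falling signal with fitted half-maximal potency no higher than twice the top valid tested dose; inconclusive means poor fit quality, or flat fit spanning -70% to -30%; inactive means potency over limit, rising signal, or flat fit inside 30%.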

How the values were obtained:
[1] = fungal growth arrest, C. neoformans – Alamar Blue, cherry-picks, dose response (AID 686998)
[2] = C. neoformans lysis by adenylate kinase leakage – AK release luminescence, cherry-picks, dose response (AID 687000;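 active means fitted dose curve reaches 40% lysis signal rise at or below the highest valid concentration tested for that sample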;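 further: luminescent detection of adenylate kinase leaking from lysed yeast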)
[3] = viability loss in HepG2 hepatoma cells – cell-based, cherry-picks, set 2, cytotoxicity control, dose response (AID 687002;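 active means a dose-response fit showing signal loss, with half-maximal concentration no higher than twice the top tested dose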)
[4] = viability loss in HeLa cells – cell-based, ATP luminescence, cherry-pick samples, cytotoxicity control, dose response (AID 687004;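 active means a fitted half-maximal concentration no higher than twice the top valid tested dose, with signal falling as cells die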)

Measured: outcome

C[C@@H]1CN([C@@H](C)CO)C(=O)c2cc(NC(=O)Nc3ccc4c(c3)OCO4)ccc2O[C@H]1CN(C)Cc1ccc(Oc2ccccc2)cc1
inactive: [1] | [2] | [3] | [4]

Cc1ccc(NC(=O)[C@H](C)NC(=O)C2CCN(C(=O)[C@@H](N)CC(C)C)CC2)cc1
inactive: [1] | [2] | [3] | [4]

CC=Cc1ccc2n(c1=O)C[C@H]1[C@H](CO)[C@@H](C(=O)NCc3ccc4c(c3)OCO4)[C@@H]2N1C(=O)C1CC1 (mixture of isomers)
inactive: [1] | [2] | [3] | [4]

C[C@@H]1CN([C@@H](C)CO)C(=O)Cc2cc(NC(=O)Nc3cccc4ccccc34)ccc2O[C@@H]1CN(C)Cc1ccc(C(=O)O)cc1
inactive: [1] | [2] | [3] | [4]

CCC(=O)N[C@H]1C=C[C@H](CC(=O)NCC2CCCCC2)O[C@@H]1CO
inactive: [1] | [2] | [3] | [4]

Cc1cc(C(=O)Nc2ccc3c(c2)C(=O)N(C)[C@H]2CC[C@@H](CC(=O)N[C@@H](C)c4ccccc4)O[C@H]2CO3)no1
inactive: [1] | [2] | [3] | [4]

O=C(C[C@H]1C[C@H]2c3cc(NC(=O)C4CCC4)ccc3O[C@H]2[C@@H](CO)O1)NCc1cccc(F)c1
inactive: [1] | [2] | [3] | [4]

C[C@H]1CN([C@@H](C)CO)C(=O)c2cc(NC(=O)Nc3cccc4ccccc34)ccc2O[C@@H]1CN(C)C(=O)Nc1ccc(C(F)(F)F)cc1
inactive: [1] | [2] | [3] | [4]

COc1ccc(NC(=O)N(C)C[C@H]2OCCCC[C@@H](C)Oc3ccc(N(C)C)cc3C(=O)N([C@H](C)CO)C[C@H]2C)cc1
inactive: [1] | [2] | [3] | [4]

O=C(C[C@@H]1CC[C@H]2[C@@H](COC[C@@H](O)CN2C(=O)Nc2ccc(Cl)cc2)O1)NCCc1ccncc1
inactive: [1] | [2] | [3] | [4]

O=S(=O)(NC[C@@H]1[C@@H](c2ccccc2)[C@H](CO)N1CC1CC1)c1ccccc1
inactive: [1] | [2] | [3] | [4]

O=C(NC(=S)Nc1ccccc1)c1cc([N+](=O)[O-])ccc1N1CCOCC1
inactive: [1] | [2] | [3] | [4]

C[C@H]1CN([C@@H](C)CO)C(=O)Cc2cc(NS(=O)(=O)c3ccc(F)cc3)ccc2O[C@H]1CN(C)S(=O)(=O)c1ccc(F)cc1
inactive: [1] | [2] | [3] | [4]

CN1[C@H](C(=O)N2CCc3ccccc3C2)[C@@H](CO)[C@@H]2Cn3c(ccc(-c4cccnc4)c3=O)[C@@H]21
inactive: [1] | [2] | [3] | [4]

CO[C@@H]1CN(C)C(=O)c2ccc(NC(C)=O)cc2OC[C@@H](C)N(C(=O)c2ccccn2)C[C@H]1C
inactive: [1] | [2] | [3] | [4]

Cc1ccc(S(=O)(=O)N(C)C[C@@H]2Oc3ncc(Br)cc3C(=O)N([C@@H](C)CO)C[C@H]2C)cc1
inactive: [1] | [2] | [3] | [4]

COc1ccccc1CNC(=O)COc1ccc2c(c1)CCC2
inactive: [1] | [2] | [3] | [4]

O=C(C[C@@H]1CC[C@@H]2[C@H](COC[C@H](O)CN2Cc2cccc(C(F)(F)F)c2)O1)NCc1ccc(Cl)cc1
inactive: [1] | [2] | [3] | [4]

C[C@@H]1CN([C@H](C)CO)C(=O)c2cc(-c3cccc(F)c3)cnc2O[C@H]1CN(C)Cc1ccccc1
inactive: [1] | [2] | [3] | [4]

COc1ccc(NC(=O)N(C)C[C@@H]2OCCCC[C@H](C)Oc3ccc(NC(=O)Nc4ccc5c(c4)OCO5)cc3C(=O)N([C@H](C)CO)C[C@@H]2C)cc1
inactive: [1] | [2] | [3] | [4]

CNC[C@@H]1OCCCC[C@H](C)Oc2ccc(NC(=O)NC(C)C)cc2C(=O)N([C@H](C)CO)C[C@H]1C
inactive: [1] | [2] | [3] | [4]

CNC[C@@H]1OCCCC[C@H](C)Oc2ccc(NC(=O)Nc3ccc(F)cc3)cc2C(=O)N([C@@H](C)CO)C[C@H]1C
inactive: [1] | [2] | [3] | [4]

Cc1ccc(S(=O)(=O)N(C)C[C@@H]2Oc3ccc(NS(=O)(=O)c4ccc(Cl)cc4)cc3CC(=O)N([C@@H](C)CO)C[C@@H]2C)cc1
inactive: [1] | [2] | [3] | [4]

Cc1cc(C)c(NC(=O)C2CCCCN2C)c(C)c1 (stereo not given)
inactive: [1] | [2] | [3] | [4]

CC1=C(C(=O)OCc2ccccc2)C(c2ccccc2)NC(=O)N1 (stereo not given)
inactive: [1] | [2] | [3] | [4]

COc1ccc(NC(=O)Nc2ccc3c(c2)C(=O)N([C@H](C)CO)C[C@@H](C)[C@@H](CN(C)C(=O)CCC(F)(F)F)OCCCC[C@H](C)O3)cc1
inactive: [1] | [2] | [3] | [4]

O=C(NCCc1ccccc1)[C@H]1[C@H](CO)[C@H]2Cn3c(cccc3=O)[C@@H]1N2C(=O)C1CCC1
inactive: [1] | [2] | [3] | [4]

CN1C(=O)c2cc(NS(=O)(=O)c3cccc(F)c3)ccc2OC[C@@H]2O[C@@H](CC(=O)O)CC[C@H]21
inactive: [1] | [2] | [3] | [4]

CNC[C@H]1OCCCC[C@H](C)Oc2ccc(NC(=O)CCCN(C)C)cc2C(=O)N([C@H](C)CO)C[C@@H]1C
inactive: [1] | [2] | [3] | [4]

O=C(C[C@H]1CC[C@H]2[C@@H](COC[C@H](O)CN2Cc2cccc(Cl)c2)O1)Nc1nccs1
inactive: [1] | [2] | [3] | [4]

C[C@@H]1CN([C@H](C)CO)C(=O)c2cc(NS(=O)(=O)c3ccccc3)ccc2O[C@H]1CN(C)C(=O)NC1CCCCC1
inactive: [1] | [2] | [3] | [4]

C[C@@H]1CN([C@H](C)CO)C(=O)c2cc(NC(=O)Nc3cccc4ccccc34)ccc2O[C@H]1CN(C)C(=O)Nc1ccc(C(F)(F)F)cc1
inactive: [1] | [2] | [3] | [4]

COc1ccc(S(=O)(=O)Nc2ccc3c(c2)C(=O)N([C@H](C)CO)C[C@H](C)[C@H](CN(C)C(=O)Nc2ccccc2)O3)cc1
inactive: [1] | [2] | [3] | [4]

CC(C)NC(=O)Nc1ccc2c(c1)C(=O)N([C@@H](C)CO)C[C@H](C)[C@@H](CN(C)C(=O)CCC(F)(F)F)OCCCC[C@H](C)O2
inactive: [1] | [2] | [3] | [4]

O=C(C[C@@H]1C=C[C@@H](NC(=O)c2cccc(F)c2)[C@H](CO)O1)NCCN1CCCC1
inactive: [1] | [2] | [3] | [4]

C[C@H]1CN([C@@H](C)CO)C(=O)c2cc(C#Cc3ccccn3)cnc2O[C@H]1CN(C)Cc1ccncc1
inactive: [1] | [2] | [3] | [4]

O=C(C[C@@H]1CC[C@H](NC(=O)Cc2ccccn2)[C@H](CO)O1)NCCc1ccccc1
inactive: [1] | [2] | [3] | [4]

Cc1cccc(N2CCN(C(=O)C3CCC(=O)N3C(C)C)CC2C)c1 (stereo not given)
inactive: [1] | [2] | [3] | [4]

C[C@@H]1CCCCO[C@@H](CN(C)Cc2ccc(C(F)(F)F)cc2)[C@@H](C)CN([C@@H](C)CO)C(=O)c2cc(NS(=O)(=O)c3cn(C)cn3)ccc2O1
inactive: [1] | [2] | [3] | [4]

CC(C)C#Cc1ccc2c(c1)O[C@H](CN(C)C(=O)Cc1ccccn1)[C@H](C)CN([C@H](C)CO)S2(=O)=O
inactive: [1] | [2] | [3] | [4]

Cc1noc(C)c1S(=O)(=O)Nc1ccc2c(c1)C(=O)N([C@H](C)CO)C[C@@H](C)[C@H](CN(C)Cc1ccccc1)OCCCC[C@H](C)O2
inactive: [1] | [2] | [3] | [4]

N#Cc1ccc(-c2ccc3c(c2)[C@@H]2[C@@H](CCN2C(=O)Cc2ccccc2)[C@@H](CO)N3)cc1
inactive: [1] | [2] | [3] | [4]

Cc1ccc(NC(=O)C2(C)CCCN2CC(C)C)cc1C (stereo not given)
inactive: [1] | [2] | [3] | [4]

C[C@@H]1CN([C@@H](C)CO)C(=O)c2cc(NC(=O)CCN3CCOCC3)ccc2O[C@@H]1CN(C)Cc1ccc(C(=O)O)cc1
inactive: [1] | [2] | [3] | [4]

CO[C@H]1CN(C)C(=O)c2cc(NC(=O)c3ccccc3F)ccc2OC[C@H](C)N(CC2CCOCC2)C[C@H]1C
inactive: [1] | [2] | [3] | [4]

COc1ccc(N2CCN(C(=O)CSc3ncnc4c3cnn4-c3ccc(OC)cc3)CC2)cc1
inactive: [1] | [2] | [3] | [4]

C/C=C/c1ccc([C@@H]2[C@@H](CO)N3CCCCN(C(=O)Nc4ccc(OC)cc4)C[C@H]23)cc1
inactive: [1] | [2] | [3] | [4]

O=C(NCC[C@H]1CC[C@@H](NS(=O)(=O)c2ccc(F)cc2)[C@H](CO)O1)c1ccc2c(c1)OCO2
inactive: [1] | [2] | [3] | [4]

CC(C)(C)NC(=O)CSc1ncnc2c1cnn2-c1ccccc1
inactive: [1] | [2] | [3] | [4]

Cc1ccc(NC(=O)[C@H](C)NC(=O)C2CCN(C(=O)[C@@H](N)C(C)C)CC2)cc1
inactive: [1] | [2] | [3] | [4]

C[C@@H]1CN([C@@H](C)CO)C(=O)c2cc(C3=CCCCC3)cnc2O[C@H]1CN(C)C(=O)Cc1cccnc1
inactive: [1] | [2] | [3] | [4]

C[C@H](CO)N1C[C@H](C)[C@@H](CN(C)Cc2ccncc2)OCCCC[C@H](C)Oc2ccc(NC(=O)NC3CCCCC3)cc2C1=O
inactive: [1] | [2] | [3] | [4]

COCCNC(=O)C[C@@H]1C[C@@H]2c3cc(NC(=O)C4CCOCC4)ccc3O[C@@H]2[C@@H](CO)O1
inactive: [1] | [2] | [3] | [4]

CCC(=O)N(C)C[C@H]1Oc2cc(C#CC(C)(C)O)ccc2S(=O)(=O)N([C@H](C)CO)C[C@@H]1C
inactive: [1] | [2] | [3] | [4]

CCOC(=O)CNC(=O)CSc1ncnc2c1cnn2-c1ccc(OC)cc1
inactive: [1] | [2] | [3] | [4]
